Source: PubChem BioAssay

Experiment: small-molecule microarray binders of probe aLefty2, primary screen, biochemical, biotinylated probe, 635/667 nm fluorescence (AID 1094);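 also: score merges spot fluorescence near 667 nm with spot signal-to-noise ratio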
Details: higher = more signal
In the case of `CCOC(=O)C[C@H]1[C@H](OC(=O)Cc2ccc3c(c2)OCO3)[C@@H](NC(=O)c2ccc3ccccc3c2)c2cc(OCCCO)ccc2N1C(=O)Cc1ccc(OC)cc1`, the composite z-score is reported as 0.164.
Compound `O=C(NCc1ccccc1)c1ccc(Br)cc1[N+](=O)[O-]` has a composite z-score of 0.109.
In the case of `CC(C)(C)OC(=O)CC[C@]1(C(=O)N2CCCCC2)N=C(c2ccc(OCCCO)cc2)O[C@H]1c1ccccc1`, the composite z-score is reported as 0.0224.
`C=CCNC(=O)[C@@H]1[C@H]2C(=O)O[C@H](c3ccccc3)[C@H](c3ccccc3)N2[C@H](c2ccc(OCCO)cc2)[C@@]12C(=O)N(C(=O)OCCOC)c1ccc(C#CC3(O)CCCCCC3)cc12` gave a composite z-score of 0.505.
With `CCCC=C(CCC)[C@@H](NS(=O)(=O)c1ccc(C(F)(F)F)cc1)c1ccc(-c2ccccc2)cc1` the composite z-score was 0.0491.
In the case of `NC(=O)NCC#Cc1ccc2c(c1)[C@]1(C(=O)N2)[C@H](C(=O)N2CCCCCCC2)[C@H]2C(=O)O[C@H](c3ccccc3)[C@H](c3ccccc3)N2[C@@H]1c1ccccc1OCCO`, the composite z-score is reported as 1.65.
With `C=C[C@H](OC)[C@@H](OC(=O)Nc1ccc(SC)cc1)c1ccc(O)c(F)c1` the composite z-score was -0.0174.
`CO[C@H]1COC(=O)CC=C[C@H](C)COC(=O)[C@@H](OCc2ccccc2)C=C[C@@H]1C` gave a composite z-score of -0.368.
`CC(C)C[C@@H]1NC(=O)[C@H]2C[C@@H](C(=O)NCCCCCC[N+](C)(C)C)[C@@H](c3ccc(O)cc3)N2C1=O` showed a composite z-score of -0.134.
Work on `CO[C@H]1COC(=O)[C@@H](C)NC(=O)CC=C[C@@H](C)[C@H](OC)COC(=O)CC=C[C@@H]1C` yielded a composite z-score of -0.28.
With `C=CC[C@@]12N=C(c3ccc(OCCCO)cc3)O[C@@H]1c1ccccc1CN(Cc1ccccc1)C2=O` the composite z-score was 0.258.
In the case of `COc1ccc([Si](C)(C)[C@@H]2[C@@H](CC(=O)N(CCO)Cc3ccccc3)O[C@]3(C(=O)N(Cc4cccc(N5CCC5=O)c4)c4ccccc43)[C@H]2C)cc1`, the composite z-score is reported as -0.17.
For `CN(C)CCCC[C@@H]1NC(=O)[C@@H]2C[C@H](C(=O)O)[C@H](c3ccc(O)cc3)N2C1=O`, the composite z-score was -0.153.
In the case of `CCOC(=O)C1=CCC(c2cccc3ccccc23)N(S(=O)(=O)c2ccc(C)cc2)C1` (stereo unspecified), the composite z-score is reported as 0.346.
For `CO[C@@H]1COC(=O)CC=C[C@@H](C)[C@H](OC)COC(=O)CC=C[C@H]1C`, the composite z-score was -0.38.
With `C=C(COC)/C(=C/C[C@H](OC(C)=O)c1ccc(OCCO)cc1)c1cnc2ccccc2c1` the composite z-score was 0.0707.
`CO[C@H]1O[C@H](CO)[C@@H](OC(=O)Nc2ccc(Oc3ccccc3)cc2)[C@H](OC(=O)Nc2ccccc2-c2ccccc2)[C@H]1OC(=O)Nc1ccccc1-c1ccccc1` gave a composite z-score of 0.218.
Work on `CCC1=C2CN(Cc3ccccc3Br)[C@@H]([C@@H](O)Cc3ccccc3)C2C=CCC1` (stereo partly specified) yielded a composite z-score of -0.125.
In the case of `[N-]=[N+]=NCc1ccccc1C[C@@]1(C(=O)N2CCOCC2)N=C(c2ccc(OCCCO)cc2)O[C@@H]1c1ccccc1N=[N+]=[N-]`, the composite z-score is reported as 0.557.
In the case of `C=CC(=O)O[C@@H](Cc1ccccc1)[C@H]1C2C=CCCC=C2CN1Cc1cccc(Cl)c1` (stereo partly specified), the composite z-score is reported as -0.192.
`NC(=O)[C@H]1[C@@H]2C(=O)O[C@@H](c3ccccc3)[C@@H](c3ccccc3)N2[C@@H](c2ccc(O)cc2)[C@]12C(=O)Nc1ccc(C#CCCO)cc12` gave a composite z-score of -0.05.
For `NC(=O)NCC#Cc1ccc2c(c1)[C@]1(C(=O)N2)[C@H](C(N)=O)[C@H]2C(=O)O[C@H](c3ccccc3)[C@H](c3ccccc3)N2[C@@H]1c1ccccc1OCCO`, the composite z-score was 0.129.
With `C=CC[C@]1(C(N)=O)N=C(c2ccc(OCCCO)cc2)O[C@H]1c1ccccc1CN=[N+]=[N-]` the composite z-score was 0.0565.
For `C[N+](C)(C)CCCCNC(=O)[C@@H]1C[C@@H]2C(=O)N3CCC[C@H]3C(=O)N2[C@@H]1c1cccc(OCCO)c1`, the composite z-score was -0.123.
`O=C1O[C@H](c2ccccc2)[C@H](c2ccccc2)N2[C@H]1[C@@H](C(=O)Nc1nc3ccccc3s1)[C@]1(C(=O)Nc3ccc(C#CC4(O)CCCCCC4)cc31)[C@H]2c1ccc(O)cc1` showed a composite z-score of 0.11.
`COc1ccc(C(O)C2C=CC3C(=O)N(C)C(=O)C3N2N2CCCCC2)cc1OCc1ccccc1` (stereo unspecified) showed a composite z-score of 0.491.
`CC1=C([C@H](O)CCc2ccccc2)[C@H](CO)[C@@H]2C(=O)N(Cc3ccccc3)C(=O)[C@@H]2C1` showed a composite z-score of 0.0769.
For `C=C[C@H](OC)[C@@H](OC(=O)Nc1ccc(SC)cc1)c1ccc(OC)c(O)c1`, the composite z-score was -0.0986.
`CC(C)(C)OC(=O)CC[C@@]1(C(=O)NCc2ccccc2)N=C(c2ccc(OCCCO)cc2)O[C@@H]1c1ccccc1` showed a composite z-score of 0.0717.
`O=C1c2ccccc2[C@](Cc2ccccc2I)(C(=O)NCC(F)(F)F)[C@H](c2ccc(CO)cc2)N1Cc1ccccc1C(F)(F)F` gave a composite z-score of -0.366.
`C=CCC(OC(C)=O)[C@@H]1[C@@H](N(Cc2cccc3ccccc23)C(=O)Cc2ccc(F)cc2)c2cc(OCCCO)ccc2N1C(=O)Cc1ccc2ccccc2c1` (stereo partly specified) gave a composite z-score of -0.0197.
`C=CCN1C(=O)[C@@]2(Cc3ccccc3)N=C(c3ccc(OCCCO)cc3)O[C@H]2c2ccccc21` showed a composite z-score of 0.44.
Compound `Cc1ccc(N2C(=O)c3ccccc3[C@@H](C(=O)NCc3ccccc3)[C@@H]2c2ccc(CO)cc2)nc1` has a composite z-score of 0.306.
Work on `CO[C@H]1COC(=O)[C@H](C)COC(=O)[C@H](Cc2ccccc2)NC(=O)CC=C[C@H]1C` yielded a composite z-score of 0.0128.
`CN(C)CCCC[C@@H]1NC(=O)[C@@H]2C[C@H](C(=O)NCCCCCNC(=O)CS)[C@H](c3ccc(O)cc3)N2C1=O` gave a composite z-score of -0.0079.
In the case of `O=C1O[C@H](c2ccccc2)[C@H](c2ccccc2)N2[C@H]1[C@@H](C(=O)NC[C@H](O)c1ccccc1)[C@]1(C(=O)Nc3ccc(C#CC4=CCCCC4)cc31)[C@H]2c1ccc(OCCO)cc1`, the composite z-score is reported as -0.104.
